Bioassay records as filed in PubChem BioAssay.
Compounds with a hit are over-represented: about 2.4% of the library has one in this group of screens.
CHO-K1 Ca antag: M1 antagonist counterscreen hit in parental CHO-K1 cells. inhibition, % at 3 µM. ATP-induced calcium, Fluo-8 fluorescence. actives 0.6% (n = 360,000). AID 602250;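 active = inhibition above a per-plate cutoff, the plate's mean sample inhibition plus 3 SD, cut at about 24% in these data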;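 also: 0% = DMSO plus EC80 ATP and 100% = DMSO alone without ATP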
M1 antag: human M1 muscarinic receptor antagonists, primary screen, CHO-K1 cells, Fluo-8 calcium fluorescence, 1536-well; inhibition, % at 3 µM; AID 588852, 2011; actives 1.3% (n = 360,000); Muscarinic acetylcholine receptor M1 (Homo sapiens), P11229; CHO-K1 hM1, ACh EC80 antagonist;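 active = percent inhibition above its own plate's cutoff, namely the mean of that plate's compound wells plus 3 SD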;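 also: peak over basal fluorescence ratio during 140 s after agonist addition; 0% = ACh EC80 plus DMSO and 100% = DMSO alone without agonist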
Target sequence (P11229 whole entry, looked up): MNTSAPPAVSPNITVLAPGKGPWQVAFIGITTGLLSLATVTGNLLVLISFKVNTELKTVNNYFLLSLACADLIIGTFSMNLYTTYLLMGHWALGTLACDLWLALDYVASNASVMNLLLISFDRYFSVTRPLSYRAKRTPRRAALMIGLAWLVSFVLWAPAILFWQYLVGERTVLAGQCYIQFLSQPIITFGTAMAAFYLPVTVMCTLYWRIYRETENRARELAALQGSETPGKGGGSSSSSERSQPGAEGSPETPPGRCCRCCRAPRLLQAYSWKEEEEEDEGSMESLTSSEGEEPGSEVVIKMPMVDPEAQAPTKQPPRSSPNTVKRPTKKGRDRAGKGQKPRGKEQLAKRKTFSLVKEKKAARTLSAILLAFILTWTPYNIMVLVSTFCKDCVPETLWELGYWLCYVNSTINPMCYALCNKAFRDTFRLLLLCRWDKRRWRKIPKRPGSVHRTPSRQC
M1 ag parental: counter-screen for M1 agonists: effect in parental CHO-K1 cells | Fluo-8 calcium fluorescence; scaled to maximal ATP response, vehicle zero | activation, % at 3 µM | actives 0.48% (n = 360,000) | AID 602248, 2012; in the data active = activation above about 15%;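 also: untransfected CHO-K1 host cells lacking M1 receptor as counterscreen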
M1 PAM: human M1 muscarinic receptor positive allosteric modulators, primary screen, CHO-K1 cells, Fluo-8 calcium fluorescence, 1536-well; CHO-K1 hM1, ACh EC20; 0% = ACh EC20, 100% = maximal ACh; activation, % at 3 µM; actives 0.088% (n = 360,000); in the data active = activation above about 19%, passing the limit was not always enough
CHRM1 agonist: human M1 muscarinic receptor agonists, primary screen, Fluo-8 calcium fluorescence, CHO-K1 cells, HTS. CHO-K1 hM1, agonist mode; 0% DMSO, 100% acetylcholine EC100. activation, % at 3 µM. Muscarinic acetylcholine receptor M1 (Homo sapiens), P11229. actives 0.33% (n = 360,000);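 active = activation above the run's mean compound activation plus 3 SD, cut at about 16% in these data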;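 also: peak over basal fluorescence ratio within a 140 s kinetic read after compound addition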
CHO-K1 Ca PAM: nonselective calcium activators in parental CHO-K1 cells, primary screen, counter-screen for M1 PAM project, cell-based, Fluo-8 calcium fluorescence, full deck, 1536-well | ATP EC20; 0% at ATP EC20, 100% at ATP max | activation, % at 3 µM | actives 0.02% (n = 360,000) | AID 602247, 2012;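 active = activation above the run cutoff, the mean activation of all test compounds plus 3 SD, cut at about 40% in these data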;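 also: peak over basal fluorescence ratio in a 140 s read after ATP addition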
Numbers without * were called inactive; x = not tested or not shown.

SMILES	CHO-K1 Ca antag	M1 antag	M1 ag parental	M1 PAM	CHRM1 agonist	CHO-K1 Ca PAM
CN1CCC(N(C)C(=S)Nc2ccc(F)cc2)CC1	-4	3	0	4	-4	4
COc1ccccc1OCC(=O)OCC(=O)Nc1sccc1C(N)=O	-1	7	12	-13	0	9
COc1ccc(C(=O)COC(=O)CCN2C(=O)C3C4CCC(C4)C3C2=O)cc1 (stereo not drawn)	24*	6	0	-7	-4	-17
COC(=O)c1ccc(COC(=O)c2ccc(CS(=O)(=O)c3ccc(C)cc3)cc2)cc1	12	22*	0	-10	-3	-2
OCC1CCCN(c2nc(CN3CCCCC3)nc3scc(-c4ccccc4)c23)C1 (stereo not drawn)	-4	2	1	-4	-10	21
N#Cc1ccc(NC(=O)Cn2cnc(S(=O)(=O)N3CCCCC3)c2)cc1	-1	10	0	-6	-3	-4
O=C(NC1CC(=O)N(c2cccc(F)c2)C1)N1CCN(C(=O)c2ccco2)CC1 (stereo not drawn)	-15	-28	1	11	2	17
COc1cc(C(=O)C(=O)c2ccc(OC)c(OC)c2)ccc1O	-15	-5	0	6	0	11
C=CCn1c(SCCN2CCCCC2)nc2c1c(=O)[nH]c(=O)n2C	20	28*	0	-20	-12	-4
CC1CC(C)CN(CC(=O)N2CCCc3c2c(=O)oc2ccc(OCc4ccccc4)cc32)C1 (stereo not drawn)	-8	1	0	-9	-6	21
CCCCn1c(N)c(N(CC(C)C)C(=O)c2ccc(OC)c(S(=O)(=O)N3CCOCC3)c2)c(=O)[nH]c1=O	-7	-13	0	13	0	7
CCN(CC#CCC(O)(c1ccccc1)c1ccccc1)C(C)C	-12	82*	0	-28	-15	14
COc1ccc(C2=CSC3=NCCN23)cc1OC	-2	8	0	-4	-3	10
OC1CCC(Nc2ccn3nc(-c4cccc(OCc5ccccc5)c4)cc3n2)CC1 (stereo not drawn)	29*	20	5	-8	7	-7
CCc1c(C2(O)CCCCC2)[nH]c2cnccc12	-7	-22	0	14	-3	3
COC(=O)c1ccc(-n2nnnc2SCC(=O)Nc2ccccc2F)cc1	4	-2	2	4	0	-7
COc1ccc(-c2noc(N3CCC(C(=O)NCCCN4CCC(C)CC4)CC3)n2)cc1	-22	32*	2	-21	-12	17
CCCC(=O)NC(=S)N1CCN(c2ccc([N+](=O)[O-])cc2)CC1	25*	11	0	-7	-4	-11
CN1CCN(CC(=O)Nc2c(C(=O)c3ccccc3)oc3ccccc23)CC1	-13	60*	2	-38	-14	4
COc1ccc(NC(=O)Nc2cccc([N+](=O)[O-])c2)cc1Cl	30*	16	14	-10	2	-3
CNc1nc(Oc2ccccc2C(=O)OC)nc(SC)n1	30*	13	-1	-6	-5	-8
O=C(CCCn1c(=S)[nH]c2cc3c(cc2c1=O)OCO3)NCc1cccc(Cl)c1	-12	-1	0	0	-3	12
O=C(CCl)N1CCN(S(=O)(=O)c2ccc3c(c2)CCC3)CC1	4	9	0	-5	-2	-21
O=C(C[C@H]1C/C=C\CC[C@H](Cc2ccc(F)cc2)C(=O)O[C@@H](c2ccccc2)CNC1=O)N[C@H](CO)Cc1ccccc1	-17	9	6	3	36*	19
CCOCCCN(C)C1CCN(C(=O)c2oc3ccccc3c2NC(=O)c2ccc(F)cc2)CC1	8	15	0	-4	2	-29
SMILES	CHO-K1 Ca antag	M1 antag	M1 ag parental	M1 PAM	CHRM1 agonist	CHO-K1 Ca PAM
CCOC(=O)c1[nH]c2ccc(OC)cc2c1NC(=O)CN1CCc2ccccc2C1	17	23*	4	-9	-2	4
CN1CCN(CCC(=O)N2c3ccccc3Sc3ccc(C(F)(F)F)cc32)CC1	-12	42*	1	-24	-7	-5
Cc1ccc(S(=O)(=O)N2CCOCC2)cc1C(=O)N1CCN(S(=O)(=O)c2ccccc2F)CC1	3	-6	0	14	-3	-16
COc1ccc(C(=O)Nc2nc(CC(=O)NCc3ccc(F)cc3)cs2)cc1	12	17	20*	-13	1	-13
COC(=O)c1ccc(N)nc1	2	-2	0	-1	22*	-11
CCOC(=O)c1sc(NC(=O)CN2C(=O)NC3(CCCCCCC3)C2=O)c(C(=O)OCC)c1C	-18	-33	2	2	-1	18
CCNC(=S)NNC(=S)NCc1ccccc1	-11	2	0	-4	-2	5
CCOC(=O)C1=C(C)NC(C)=C(C(=O)OCC)C1C(=O)OCC(=O)NC1(C#N)CCCCC1	14	23	7	-8	2	-30
C#CCOCCOCCOCCNc1nc(N2CCN(C(=O)CCCCCCCCCCNC(=O)[C@@H](CCC(=O)O)n3cc(CCCCCN)nn3)CC2)nc(N2CCN(C(=O)CCCCCCCCCCNC(=O)[C@H]([C@@H](C)CC)n3cc(CCCCCN)nn3)CC2)n1	-15	12	2	-13	18*	10
CCN(CC)CCNC(=O)c1ccc(NC(=O)c2ccc(S(=O)(=O)N3CCCCCC3)cc2)cc1	-10	10	1	-11	-8	14
O=c1c2cc([N+](=O)[O-])ccc2nc2n1CCCC2	-6	5	1	3	-5	7
COc1ccc(NC(=O)N(C)C[C@H]2Oc3c(NC(=O)Nc4ccc5c(c4)OCO5)cccc3C(=O)N([C@H](C)CO)C[C@@H]2C)cc1	4	22	3	-10	-2	-14
COc1ccc(NC(=O)COc2ccccc2C(=O)NCC(c2ccccc2)N(C)C)cc1Cl (stereo not drawn)	-3	73*	3	-31	-8	-7
CCOC1=C2[C@@H](CN(S(=O)(=O)c3ccc(C)cc3)[C@H]2c2ccccc2Cl)[C@H]2C(=O)N(C(C)(C)C)C(=O)[C@H]2C1	27*	1	0	11	1	4
Cc1ccc(CNC(=O)[C@@H](NC(=O)C2CCN(C(=O)[C@@H](N)CC(C)C)CC2)C(C)C)cc1	-2	-8	0	5	-2	10
C(=C\c1ccccc1)/CN1CCN(C(c2cccs2)c2nnnn2-c2ccc3c(c2)OCCO3)CC1 (stereo not drawn)	-17	90*	1	-26	-5	12
